Several values for one entry are separate records, joined by “and”; a condition that tells them apart may be missing. Identical values can stand only once. Values without a mark were called inactive. Records with an inconclusive call do not appear. Activity calls are given as the source filed them. Unless noted, the call rests on the fitted dose curve; in most records, active means well fitted curve in either direction with a large enough effect (not every such curve was filed as active); inconclusive means small, poorly fitted or top-dose-only effect, or another doubt; inactive means flat fitted curve, though single readings scatter.
Experiments:
[1] = AP1 Signaling Pathway (AID 357); further: on the % scale 0 is the no-effect control and ±100 the full control effect
Outline: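 ME-180 cells with beta-lactamase reporter under AP-1 response element, stimulated with EC50 EGF; compounds tested in titration series, 5 h at 37 °C. CCF4 substrate added 2.5 h at room temperature; 460/530 nm emission ratio gave %activity and AC50.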

[2] = Cell Viability - BJ (AID 421; calls by dose curve;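 further: potency means the concentration at half of the fitted maximal effect; cells exposed to compound for 40 hours at 37 °C before readout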); settings: BJ fibroblast viability, qHTS
Outline: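 Cytotoxicity in human BJ foreskin fibroblasts is scored as loss of cellular ATP after a 40-hour exposure, measured by luciferase luminescence. Controls are DMSO and 100 uM tamoxifen.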

[3] = Cell Viability - MRC5 (AID 434; calls by dose curve;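 further: potency means the concentration at half of the fitted maximal effect; potency reflects cytotoxicity seen as loss of intracellular ATP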); settings: MRC5 lung fibroblast viability, qHTS
Outline: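 Decrease in intracellular ATP, quantified by luciferase light output, reflects compound toxicity toward MRC5 cells exposed for 40 hr in complete culture medium. Concentration-response curves, scaled between DMSO and 100 uM tamoxifen, gave AC50 values.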

[4] = NFAT Signaling Pathway (AID 444);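 further: carbachol stimulus at about its EC50 of 1 µM final; on the % scale 0 is the no-effect control and ±100 the full control effect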
Outline: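 Jurkat cells carrying an NFAT-driven β-lactamase reporter and co-transfected muscarinic M1 receptor were treated with compound plus carbachol (1 uM final, an EC50 level) for 5 h at 37 °C. CCF4 loading followed for 1 h at RT; 460/530 nm ratio gave %activity.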

[5] = Stat Signaling Pathway (AID 446); settings: ME-180 (cervical carcinoma) SIE beta-lactamase reporter, IL-6 stimulated, 5 h;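 further: ME-180 cervical cancer cells given 40 pM IL-6 alongside compound; SIE-controlled beta-lactamase reporter measured as 460/530 nm FRET emission ratio; on the % scale 0 is the no-effect control and ±100 the full control effect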
Outline: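 Emission at 460 and 530 nm (excitation 405 nm) reports SIE-controlled beta-lactamase in ME-180 cells. Cells received compound with 40 pM IL-6 for 5 hrs at 37 C; data scaled between 300 pM IL-6 and 125 nM JAK-inhibitor controls.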

[6] = molecular target: Glucocorticoid receptor (Homo sapiens) (UniProt P04150); assay: GR-GFP Redistribution (AID 450;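 active means compounds whose dose series gives a full or clear partial fitted curve of increased nuclear translocation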; further: potency means the concentration at half of the fitted maximal effect); settings: U2OS GR-GFP nuclear translocation, laser cytometry, 2 h
[7] = molecular target: Mitogen-activated protein kinase 10 (Mus musculus) (UniProt Q61831); assay: JNK3 AlphaScreen Assay (AID 530);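 further: kinase came from lysate of stimulated human HepG2 cells; signal reports phosphorylation of biotinylated GST-cJun 1-79 at Ser73 with 10 µM ATP; on the % scale 0 is the no-effect control and ±100 the full control effect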
Outline: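 Biotinylated GST-cJun(1-79) served as substrate for JNK3 in HepG2 lysates stimulated with IL-1beta and TNF-alpha. ATP was 10 uM final, pH 7.6. Ser73 phosphorylation was quantified by AlphaScreen (680 nm excitation).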

[8] = Cell Viability - HUV-EC-C (AID 542; active means well fitted curve in the direction sought with a large enough effect; an effect the other way counts as inactive or inconclusive; further: on the % scale 0 is the no-effect control and ±100 the full control effect; nearly all actives have a fitted effect of over 35% in size)
Outline: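 Concentration-dependent ATP loss in HUV-EC-C cells is the measure. Exposure lasts 40 hr at 37 °C; luminescence follows CellTiter-Glo addition, and Hill fits give AC50.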

[9] = Cell Viability - H-4-II-E (AID 543; active means well fitted curve in the direction sought with a large enough effect; an effect the other way counts as inactive or inconclusive; further: on the % scale 0 is the no-effect control and ±100 the full control effect; nearly all actives have a fitted effect of over 35% in size)
Outline: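 AC50 from Hill-modelled qHTS concentration-response curves. H-4-II-E rat hepatoma cells in complete medium, 40 hr exposure at 37 °C, viability by CellTiter-Glo ATP luminescence.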

[10] = Cell Viability - SH-SY5Y (AID 544; active means well fitted curve in the direction sought with a large enough effect; an effect the other way counts as inactive or inconclusive;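 further: 0% = DMSO alone and -100% = 100 µM tamoxifen; nearly all actives have a fitted effect of over 55% in size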); settings: SH-SY5Y neuroblastoma cell viability; viability change, negative = cytotoxic: at 92.2 µM (top of the series)
Outline: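 Quantitative HTS in SH-SY5Y neuroblastoma cells, 40 hr treatment at 37 °C, ATP content by luciferase luminescence; AC50 from Hill fits.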

[11] = Cell Viability - Renal Proximal Tubule (AID 545; active means well fitted curve in the direction sought with a large enough effect; an effect the other way counts as inactive or inconclusive;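 further: 0% = DMSO only and -100% = 100 µM tamoxifen; nearly all actives have a fitted effect of over 40% in size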); settings: renal proximal tubule cells viability, primary cells of rat origin; activity change, negative = cytotoxicity: at 91.7 µM (top of the series)
Outline: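 Primary rat renal proximal tubule cells (1000/well) were treated with compounds for 40 hr at 37 °C in complete medium. Intracellular ATP was measured by CellTiter-Glo luminescence, and AC50 values came from Hill-equation fits of concentration-response data.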

[12] = molecular target: Cytochrome P450 1A2 (Homo sapiens) (UniProt P05177); assay: p450-cyp1a2 (AID 410; calls by dose curve; further: potency means the concentration at half of the fitted maximal effect)
Outline: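 Read-out is luminescence from luciferin produced by CYP1A2 demethylation of Luciferin-ME (100uM, at Km). Detection reagent stopped the 60 min NADPH-dependent reaction; signals were normalized to 57 uM furafylline.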

[13] = molecular target: Glucocorticoid receptor (Homo sapiens) (UniProt P04150); assay: GR-EFC Redistribution (AID 451; calls by dose curve; further: potency means the concentration at half of the fitted maximal effect); settings: CHO-K1 GR-EFC translocation, beta-gal luminescence, 2 h
Outline: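 CHO-K1 cells stably expressing nuclear-localized β-gal enzyme acceptor and GR fused C-terminally to the enzyme donor fragment; ligand-driven nuclear translocation restores β-gal by complementation. Compounds titrated up to 46 uM final, 2 h at 37 °C; luminescence read.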

[14] = Cell Viability - Jurkat (AID 426;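 active means dose-dependent loss of cell ATP signal giving a full or clear fitted curve, ranked by lower potency value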;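 further: potency means the concentration at half of the fitted maximal effect; cells exposed to compound for 40 hours at 37 °C before ATP read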); settings: qHTS
Outline: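 Cytotoxicity was scored as loss of cellular ATP, measured by luciferase-based luminescence, in Jurkat clone E6-1 cells after 40 h compound treatment; tamoxifen and doxorubicin served as positive controls.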

[15] = Cell Viability - Hek293 (AID 427;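 active means compounds whose dose-response curve shows a full or clear partial loss of cell viability, called from curve shape rather than a numeric limit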;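 further: potency means the concentration at half of the fitted maximal effect; cells exposed to compound for 40 hours at 37 °C before reading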); settings: qHTS
Outline: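 qHTS, human embryonic kidney (adenovirus-transformed) cells; 40 hr cpd, 37 °C; CellTiter-Glo ATP luminescence. Norm: DMSO = 0, 100 uM tamoxifen = 100% inhibition. Hill-fit AC50.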

[16] = Cell Viability - HepG2 (AID 433; calls by dose curve;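 further: potency means the concentration at half of the fitted maximal effect; potency for ATP loss meaning cytotoxicity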); settings: qHTS
Outline: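 HepG2 hepatocellular carcinoma cells (1500/well) were treated with compounds for 40 h at 37 °C in complete medium; intracellular ATP was read by CellTiter-Glo luminescence. Data were normalized to DMSO and 100 uM tamoxifen, and AC50 came from Hill fits.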

[17] = Cell Viability - SK-N-SH (AID 435; calls by dose curve;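 further: potency means the concentration at half of the fitted maximal effect; compound exposure lasted 40 h at 37 °C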); settings: SK-N-SH neuroblastoma cell viability qHTS
Outline: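 SK-N-SH human neuroblastoma cells (1500/well) were exposed to compounds in complete medium for 40 h at 37 °C, and intracellular ATP was then measured by CellTiter-Glo luminescence. AC50 was taken from Hill fits, normalized to DMSO and 100 uM tamoxifen.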

[18] = Cell Viability - N2a (AID 540; active means well fitted curve in the direction sought with a large enough effect; an effect the other way counts as inactive or inconclusive;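 further: plate controls were DMSO alone for no effect and tamoxifen control for full effect; nearly all actives have a fitted effect of over 45% in size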); settings: N2a mouse neuroblastoma cell viability; activity change, negative = cytotoxicity: at 92.2 µM (top of the series)
Outline: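 In this qHTS cytotoxicity screen, ATP-dependent luciferase luminescence reports viable N2a cells after a 40 hr compound exposure in complete culture medium. Potencies are AC50 values from standard Hill equation fits.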

[19] = Cell Viability - Mesenchymal (AID 546; active means well fitted curve in the direction sought with a large enough effect; an effect the other way counts as inactive or inconclusive;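 further: cells exposed to compound for 40 hours before reading; 0% = DMSO only and -100% = 100 µM tamoxifen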); settings: mesenchymal cells viability, qHTS; activity change, negative = cytotoxicity: at 91.7 µM (top of the series)
Outline: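 In this qHTS cytotoxicity format, glomerulus-derived human mesenchymal kidney cells received compound for 40 hr, then luciferase-based ATP quantitation. Concentration-response data were fitted with the Hill equation.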

Cytochrome P450 1A2 (Homo sapiens), sequence (P05177 whole entry, looked up): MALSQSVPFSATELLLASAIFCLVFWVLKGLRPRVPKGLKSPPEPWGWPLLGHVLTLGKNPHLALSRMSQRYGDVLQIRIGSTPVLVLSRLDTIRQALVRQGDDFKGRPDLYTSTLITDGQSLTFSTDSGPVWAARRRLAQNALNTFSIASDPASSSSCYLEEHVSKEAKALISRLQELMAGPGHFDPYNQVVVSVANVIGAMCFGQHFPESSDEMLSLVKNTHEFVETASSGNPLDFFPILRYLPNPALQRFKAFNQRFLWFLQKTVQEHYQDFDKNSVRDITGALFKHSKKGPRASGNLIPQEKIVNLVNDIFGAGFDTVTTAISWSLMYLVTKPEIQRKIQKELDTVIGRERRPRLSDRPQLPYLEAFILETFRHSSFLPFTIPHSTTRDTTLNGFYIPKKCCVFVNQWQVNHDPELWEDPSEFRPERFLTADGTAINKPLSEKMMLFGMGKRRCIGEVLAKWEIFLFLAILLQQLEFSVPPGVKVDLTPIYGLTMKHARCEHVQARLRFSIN
Glucocorticoid receptor (Homo sapiens), sequence (P04150 whole entry, looked up, the tested form may be a part): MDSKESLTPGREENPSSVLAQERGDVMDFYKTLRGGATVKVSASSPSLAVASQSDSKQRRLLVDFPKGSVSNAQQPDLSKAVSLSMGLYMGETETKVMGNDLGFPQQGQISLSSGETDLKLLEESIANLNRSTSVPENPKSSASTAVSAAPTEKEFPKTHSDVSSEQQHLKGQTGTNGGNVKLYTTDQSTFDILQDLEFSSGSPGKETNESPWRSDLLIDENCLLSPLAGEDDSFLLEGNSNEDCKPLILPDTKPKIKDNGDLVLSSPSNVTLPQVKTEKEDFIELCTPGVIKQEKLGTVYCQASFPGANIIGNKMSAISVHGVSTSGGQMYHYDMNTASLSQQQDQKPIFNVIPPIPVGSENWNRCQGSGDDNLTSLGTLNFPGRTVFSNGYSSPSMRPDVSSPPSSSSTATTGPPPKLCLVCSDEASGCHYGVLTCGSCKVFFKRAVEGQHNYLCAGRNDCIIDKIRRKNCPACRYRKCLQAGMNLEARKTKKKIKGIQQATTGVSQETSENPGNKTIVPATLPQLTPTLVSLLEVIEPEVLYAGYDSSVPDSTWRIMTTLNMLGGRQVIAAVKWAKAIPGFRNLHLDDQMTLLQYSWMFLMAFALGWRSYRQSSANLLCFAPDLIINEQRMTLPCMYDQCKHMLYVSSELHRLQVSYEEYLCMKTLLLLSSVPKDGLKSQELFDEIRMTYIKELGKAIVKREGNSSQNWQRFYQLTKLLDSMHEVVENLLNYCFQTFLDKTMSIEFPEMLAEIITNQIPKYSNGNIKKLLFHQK

O=C(O)c1cc(O)c2c(c1)C(=O)c1cccc(O)c1C2=O
outcome [1]: inactive
Potency [2]: > 92 µM
Potency [3]: > 92 µM
outcome [4]: inactive
activity, negative = inhibition ([5]; at 17.2 µM (top of the series)): 11.9%
Potency [6]: > 20.6 µM
outcome [7]: inactive
Potency [8]: inactive
Potency [9]: inactive
Potency [10]: inactive
Potency [11]: inactive

CCN(CC)C(=O)c1ccc(O)c(OC)c1
outcome [1]: inactive
Potency [12]: 12.6 µM (active)
outcome [4]: inactive
activity, negative = inhibition ([5]; at 17.2 µM (top of the series)): 4.07% and -1.09%
activity, negative = inhibition ([5]; at 38 µM (top of the series)): -11.7%
Potency [6]: > 46 µM and > 20.6 µM
Potency [13]: > 46 µM and > 20.6 µM
outcome [7]: inactive

C[N+](C)(C)CCCCCC[N+](C)(C)C
outcome [1]: inactive
Potency [12]: inactive
outcome [4]: inactive
activity, negative = inhibition ([5]; at 17.2 µM (top of the series)): 8.45%
activity, negative = inhibition ([5]; at 38 µM (top of the series)): 9.91%
outcome [7]: inactive

O=C1NCC2(CCN(CCc3ccccc3)CC2)O1
outcome [1]: inactive
Potency [12]: inactive
outcome [4]: inactive
activity, negative = inhibition ([5]; at 17.2 µM (top of the series)): 8.61%
activity, negative = inhibition ([5]; at 38 µM (top of the series)): 4.62%
Potency [6]: > 46 µM and > 20.6 µM
Potency [13]: > 46 µM and > 20.6 µM
outcome [7]: inactive

Clc1ccc(Cn2c(CN3CCCC3)nc3ccccc32)cc1
outcome [1]: inactive
Potency [12]: 10 µM (active) and 3.98 µM (active)
outcome [4]: inactive
activity, negative = inhibition ([5]; at 17.2 µM (top of the series)): -8.1% and 3.26%
activity, negative = inhibition ([5]; at 38 µM (top of the series)): 0.465%
Potency [6]: > 46 µM and > 20.6 µM
Potency [13]: > 46 µM and > 20.6 µM
outcome [7]: inactive

O=C1C[C@@H](c2ccc(O)cc2)Oc2cc(O)cc(O)c21
outcome [1]: inactive
outcome [4]: inactive
activity, negative = inhibition ([5]; at 17.2 µM (top of the series)): 0.762%
Potency [6]: > 20.6 µM and > 46 µM
Potency [13]: > 20.6 µM and > 46 µM
outcome [7]: inactive

O=C(O)c1cc(-c2ccccc2)nc2ccccc12
outcome [1]: inactive
outcome [4]: inactive
activity, negative = inhibition ([5]; at 17.2 µM (top of the series)): -0.648%
Potency [6]: > 20.6 µM

CN(C)CCC(c1ccccc1)c1ccccn1 (centres undefined)
Potency [2]: > 92 µM
Potency [14]: > 92 µM
Potency [15]: > 92 µM
Potency [16]: > 92 µM
Potency [3]: > 92 µM
Potency [17]: > 92 µM
outcome [7]: inactive
Potency [18]: inactive
Potency [8]: inactive
Potency [9]: inactive
Potency [10]: inactive
Potency [11]: inactive
Potency [19]: inactive

CC(=O)O[C@]1(C(C)=O)CC[C@H]2[C@@H]3C=C(Cl)C4=CC(=O)[C@@H]5C[C@@H]5[C@]4(C)[C@H]3CC[C@@]21C
Potency [2]: > 92 µM
Potency [16]: > 92 µM
Potency [3]: > 92 µM
outcome [7]: inactive
Potency [8]: inactive
Potency [10]: inactive
Potency [11]: inactive
Potency [19]: inactive

CC(C(=O)O)c1ccc(-c2ccccc2)c(F)c1 (centres undefined)
outcome [1]: inactive
outcome [4]: inactive
activity, negative = inhibition ([5]; at 17.2 µM (top of the series)): -6.1%
Potency [6]: > 20.6 µM

COc1ccc(Cc2nccc3cc(OC)c(OC)cc23)cc1OC
Potency [12]: 25.1 µM (active) and 10 µM (active) and 31.6 µM (active)
outcome [7]: inactive

COc1ccc(-c2coc3cc(O)ccc3c2=O)cc1
Potency [12]: 0.631 µM (active)
Potency [6]: > 46 µM
Potency [13]: > 46 µM
outcome [7]: inactive

COc1cccc(-c2cc(=O)c3ccccc3o2)c1N
Potency [12]: 3.16 µM (active) and 200 nM (active)
outcome [4]: inactive
Potency [6]: > 46 µM
Potency [13]: > 46 µM
outcome [7]: inactive

O=c1cc(-c2ccccc2)oc2cc(O)c(O)c(O)c12
Potency [12]: 398 nM (active) and 501 nM (active)
Potency [6]: > 46 µM
Potency [13]: > 46 µM
outcome [7]: inactive

CC(C)(C)c1ccc(C(O)CCCN2CCC(C(O)(c3ccccc3)c3ccccc3)CC2)cc1 (centres undefined)
outcome [1]: inactive
outcome [4]: inactive
activity, negative = inhibition ([5]; at 17.2 µM (top of the series)): -1.77%
Potency [6]: > 20.6 µM

CCCCCCCCCCCC1=C(O)C(=O)C=C(O)C1=O
Potency [12]: inactive
Potency [6]: > 46 µM
Potency [13]: > 46 µM
outcome [7]: inactive
